Measured values from PubChem BioAssay.
Unmarked numbers belong to inactive results. The rule behind the calls is not given here.

What follows are molecules tested on Aerobactin synthetase IucA (Klebsiella pneumoniae hvKP1) (assay: IucA enzyme inhibition, primary screen, biochemical, Spectrum library (AID 1346200;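 note: 100% = wells without compound and 0% = wells lacking enzyme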)). Conditions: malachite green pyrophosphate, A620, at 8 µM, active compounds read low.
In the case of `CC(=O)O[C@@H]1C=C[C@@]2(C)C(C[C@@H](OC(C)=O)[C@@]3(C)C4=CC(=O)O[C@@H](c5ccoc5)[C@]4(C)CCC23)C1(C)C` (stereo partly specified), the activity remaining is reported as 82.6%.
Molecule `O=C1C(CCS(=O)c2ccccc2)C(=O)N(c2ccccc2)N1c1ccccc1` (stereo unspecified) has an activity remaining of 116%.
`CC(C)CCCC(C)C1CCC2C3CC[C@H]4C[C@@H](O)CC[C@]4(C)C3CC[C@]12C` (stereo partly specified) gave an activity remaining of 109%.
Molecule `CC1(C)O[C@@H]2CC3C4C[C@H](F)C5=CC(=O)C=CC5(C)C4C(O)CC3(C)[C@]2(C(=O)CO)O1` (stereo partly specified) has an activity remaining of 111%.
In the case of `O=C(/C=C/C=C/c1ccc2c(c1)OCO2)N1CCCCC1`, the activity remaining is reported as 104%.
Work on `CC1(C)CCC[C@@]2(C)C1[C@@H](O)C[C@]1(C)C2CC[C@@H]2[C@@]3(C)CC[C@H](C(C)(C)O)[C@@H]3CC[C@@]21C` (stereo partly specified) yielded an activity remaining of 99.1%.
With `CCCCCCCCCCCC1=C(O)C(=O)C=C(O)C1=O` the activity remaining was 102%.
Work on `CC(C)(Oc1ccc(CCNC(=O)c2ccc(Cl)cc2)cc1)C(=O)O` yielded an activity remaining of 96.6%.
In the case of `FC(F)(F)C(Cl)Br` (stereo unspecified), the activity remaining is reported as 106%.
Work on `CC(=O)/C(=C\c1ccccc1)CC(=O)O` yielded an activity remaining of 98.6%.
For `CC(=O)O[C@@H]1CC2C(C)(C)[C@H](O)C=C[C@]2(C)C2CC[C@@]3(C)[C@H](c4ccoc4)OC(=O)C4OC43[C@@]21C` (stereo partly specified), the activity remaining was 107%.
Molecule `CC1(C)O[C@@H]2CC3C4C[C@H](F)C5=CC(=O)CC[C@]5(C)C4[C@@H](O)C[C@]3(C)[C@]2(C(=O)CO)O1` (stereo partly specified) has an activity remaining of 118%.
Work on `C#C[C@]1(O)CCC2C3CCC4=C(CCC(=O)C4)C3CC[C@@]21C` (stereo partly specified) yielded an activity remaining of 109%.
Work on `CC(C)c1c(O)ccc2c1CCC1[C@@](C)(CO)CCC[C@]21C` (stereo partly specified) yielded an activity remaining of 101%.
`CCNC(=O)CC[C@H](N)C(=O)O` gave an activity remaining of 119%.
Work on `CC(=O)Oc1c2c(c3c(c1CC=C(C)C)O[C@]14C(=C[C@@H]5CC1C(C)(C)OC4(C/C=C(\C)C(=O)O)C5=O)C3=O)OC(C)(CCC=C(C)C)C=C2` (stereo partly specified) yielded an activity remaining of 112%.
`CC1(C)C[C@@H](O)[C@]2(C)CC[C@]3(C)C(=CCC4[C@@]5(C)CC[C@H](O)[C@](C)(CO)C5CC[C@]43C)[C@@H]2C1` (stereo partly specified) showed an activity remaining of 100%.
Molecule `CC(=O)[C@H]1CCC2C3CCC4=CC(=O)CC[C@]4(C)C3CC[C@@]21C` (stereo partly specified) has an activity remaining of 106%.
`COc1ccc(-c2cc(=O)c3cc(OC)ccc3o2)cc1` showed an activity remaining of 95.7%.
With `O=c1c(O)cccc2cc(O)c(O)c(O)c12` the activity remaining was 107%.
`CC(=O)[C@@]1(O)CCC2C3C[C@H](C)C4=CC(=O)C=CC4(C)[C@@]3(F)[C@@H](O)C[C@@]21C` (stereo partly specified) was tested, and the activity remaining was 114%.
Work on `OC(CCN1CCCC1)(c1ccccc1)C1CCCCC1` (stereo unspecified) yielded an activity remaining of 99.4%.
In the case of `COC1C(O)C(O[C@H]2CC[C@]3(C=O)C4C(CC[C@]3(O)C2)[C@@]2(O)CC[C@H](C3=CC(=O)OC3)[C@@]2(C)C[C@H]4OC(C)=O)OC(C)C1OC(C)=O` (stereo partly specified), the activity remaining is reported as 122%.
With `COc1cc2c(cc1-c1coc3c4c(c(OC)cc3c1=O)OC(C)(C)C=C4)OCO2` the activity remaining was 110%.
`CN(C/C=C/C#CC(C)(C)C)Cc1cccc2ccccc12` showed an activity remaining of 114%.
For `CCCCCC(O)C1C(=O)OC(C)C(O)/C=C/C=C/C=C/C=C/C=C(\C)C(O)CC(O)CC(O)CC(O)CC(O)CC(O)CC1O` (stereo unspecified), the activity remaining was 118%.
